Measurements published in PubChem BioAssay (NCI).
Compounds without any hit were thinned out: in the full panel of roughly 83,000, 20% have a hit.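 Cells were grown in 96-well plates and exposed to the test compound at a single concentration for 48 hours; results are reported as percent growth, with values below 10 considered active.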 Values without a mark were called inactive. Active and inactive are the calls of the source.

Legend:
Assay in all cases: NCI-60 one-dose screen, 48 h (100 = growth as untreated, 0 = no growth, -100 = all killed)
Settings in all cases: 10 µM
SK-MEL-2 melanoma = system: SK-MEL-2 melanoma
EKVX NSCLC = system: EKVX NSCLC
SN12C renal = system: SN12C renal
TK-10 renal = system: TK-10 renal
ACHN renal = system: ACHN renal
CAKI-1 renal = system: CAKI-1 renal
A498 renal = system: A498 renal
CCRF-CEM leukemia = system: CCRF-CEM leukemia
MOLT-4 leukemia = system: MOLT-4 leukemia

| SMILES | growth (SK-MEL-2 melanoma) | growth (EKVX NSCLC) | growth (SN12C renal) | growth (TK-10 renal) [%] | growth (ACHN renal) | growth (CAKI-1 renal) | growth (A498 renal) | growth (CCRF-CEM leukemia) | growth (MOLT-4 leukemia) |
| --- | --- | --- | --- | --- | --- | --- | --- | --- | --- |
| COC1=C[C@]23CCC(=O)N2CCc2cc4c(cc2[C@@H]3[C@@H]1OC(=O)CCCC(C)C)OCO4 | 101% | 80.4% | 104% | 66.1 | 32.1% | 48% | 25% | 59.7% | 9.63% (active) |
| COc1ccc2nc(Cl)c(-c3cc(-c4ccccc4)nc(=S)[nH]3)cc2c1 | 9.29% (active) | 65.6% | 75.6% | 129 | 51.3% | 56.9% | 87.7% | 64.5% | 23.8% |
| O=C(CSc1ccc(-c2ccc(Cl)cc2)nn1)Nc1ccc(Cl)c(C(F)(F)F)c1 | 59.7% | 44.3% | 79.3% | 66 | 79.3% | 61.3% | 89.9% | 44.9% | 11% |
| CN1CCc2c(sc3ncnc(N/N=C/c4cn(-c5ccccc5)nc4-c4ccc(Br)cc4)c23)C1 | 58.3% | 20.5% | 13.9% | 92.3 | 65.6% | 84.1% | 94.8% | 15.7% | 2.95% (active) |
| Cc1ccc(CSc2nc(Cl)c(C#N)c(-c3ccc(F)cc3)n2)cc1 | 92.1% | 79.6% | 70.2% | 91.7 | 85.4% | 67.1% | 91.6% | 67.7% | 61.9% |
| Cc1cccc2cc(-c3cc(-c4ccccc4)nc(=O)[nH]3)c(Cl)nc12 | 102% | 84.6% | 84% | 110 | 91.8% | 87.2% | 94.5% | 8.46% (active) | 61.3% |
| O=C(c1ccc([N+](=O)[O-])c([N+](=O)[O-])c1O)n1[nH]c(=O)c2ccccc2c1=O | 76.1% | 66.4% | 70.2% | 120 | 76.6% | 82.4% | 133% | 30.5% | 36.3% |
| O=c1oc2ccc(-c3ccc(F)cc3F)cc2c(=O)n1-c1ccc(Cl)c(C(F)(F)F)c1 | -62% (active) | -4.43% (active) | -15% (active) | 15.3 | -10.9% (active) | -15.8% (active) | -17.6% (active) | -5.71% (active) | -8.23% (active) |
| O=c1[nH]n(C(=S)N/N=C/c2ccc(F)cc2)c(=O)c2ccccc12 | 82.7% | 88.2% | 71.2% | 102 | 82.5% | 82% | 105% | 12.8% | 10.7% |
| CC(=O)C1=C(C)NC(SCC(=O)Nc2ccc(S(=O)(=O)Nc3cc(C)on3)cc2)=NC1c1ccccc1 (configuration not stated) | 119% | 101% | 111% | 112 | 106% | 99.8% | 109% | 98% | 109% |
| Cc1ccc(C(=O)Nc2ccc(-n3c(C)nc4c(cnn4-c4ccccc4)c3=O)cc2)cc1 | 78.3% | 30.5% | 73.3% | 82.3 | 61.8% | 72.4% | 87.3% | 46.3% | 34.3% |
| Cc1ccc(-c2cc(-c3cc4ccccc4nc3Cl)[nH]c(=O)n2)cc1 | 41% | 27.4% | 0.368% (active) | 26.3 | 38.6% | 24.8% | 57.3% | -30.1% (active) | -21.6% (active) |
| O=C(CSc1nnc(-c2c[nH]c3ccccc23)n1-c1ccccc1)c1ccc(Br)cc1 | -19.5% (active) | 10.8% | 72.9% | 64.9 | 37.4% | 44.3% | 36% | 86.4% | 92.2% |
